Measurements reported in PubChem BioAssay AID588852 (The Scripps Research Institute Molecular Screening Center, 2011).
About 4,600 (1.3%) of roughly 360,000 compounds were called active.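 The calls were made as follows: active = percent inhibition above its own plate's cutoff, namely the mean of that plate's compound wells plus 3 SD; inactive = the rest.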 The entries come from a sample that favours actives as a whole. Peptide text beside a SMILES is read from it. * marks the point of attachment. Bz = O=C(c1ccccc1)*

Each compound was assayed against Muscarinic acetylcholine receptor M1 (Homo sapiens) (UniProt P11229) (assay: CHRM1 blockers of acetylcholine calcium response – CHO-K1 cells, Fluo-8 calcium fluorescence, 1536-well, primary screen (AID 588852;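 also: peak over basal fluorescence ratio during 140 s after agonist addition; 0% = ACh EC80 plus DMSO and 100% = DMSO alone without agonist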)). Settings: CHO-K1 hM1, Fluo-8 calcium fluorescence, ACh EC80 antagonist; at 3 µM; stronger effect = higher value.
Sequence of Muscarinic acetylcholine receptor M1 (Homo sapiens) (P11229 whole entry, looked up): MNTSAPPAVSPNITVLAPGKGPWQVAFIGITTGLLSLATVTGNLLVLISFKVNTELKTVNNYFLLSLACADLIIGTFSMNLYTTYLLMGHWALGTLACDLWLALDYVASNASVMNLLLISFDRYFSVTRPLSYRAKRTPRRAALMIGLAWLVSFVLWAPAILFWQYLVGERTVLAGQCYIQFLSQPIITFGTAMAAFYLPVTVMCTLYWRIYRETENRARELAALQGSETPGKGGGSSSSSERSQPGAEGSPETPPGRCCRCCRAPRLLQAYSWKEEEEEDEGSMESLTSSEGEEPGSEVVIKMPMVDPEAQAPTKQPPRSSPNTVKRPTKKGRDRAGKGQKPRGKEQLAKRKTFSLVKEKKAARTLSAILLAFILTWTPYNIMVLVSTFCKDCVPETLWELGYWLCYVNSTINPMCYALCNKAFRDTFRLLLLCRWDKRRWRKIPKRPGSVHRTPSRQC

Row | Compound | inhibition
1 | CCOc1ccc(CCN2C(=S)N([C@@H](CC(C)C)CN3CCC[C@@H]3CN3C(=S)NC[C@@H]3Cc3ccc(O)cc3)C[C@@H]2Cc2ccc(O)cc2)cc1 | -5.61% (inactive)
2 | Cc1nnc(SC(C)C(=O)c2c[nH]c3ccccc23)n1C1CC1 (stereo not given) | 2.35% (inactive)
3 | COc1ccc(-c2csc(Nc3cccc(C)n3)n2)cc1OC | -13.9% (inactive)
4 | CCCCNC(=O)c1nc(C2CCN(S(=O)(=O)c3ccc(F)c(F)c3)CC2)oc1-c1cccc(C(F)(F)F)c1 | -12% (inactive)
5 | CC1(C(=O)NS(=O)(=O)c2ccccc2)CCN1C(=O)Cc1ccc(-c2ccccc2)cc1 (stereo not given) | -13% (inactive)
6 | CC(C)c1cccc(C(C)C)c1Nc1cn[nH]c1 | -0.55% (inactive)
7 | Cc1ccccc1N(C(=O)CNC(=O)c1cccs1)C(C(=O)NC1CCCC1)c1ccncc1 (stereo not given) | -4.08% (inactive)
8 | CC(C)c1nc2oc3c(N4CCN(C)CC4)ncnc3c2c2c1CCC2 | -4.82% (inactive)
9 | COC(CCN(C)C)(c1ccccc1)c1ccccc1 | 60.4% (active)
10 | COc1cc(NC(=O)COc2ccccc2Cl)ccc1NC(=O)C(C)C | 6.01% (inactive)
11 | Cc1cc2oc(=O)cc(CN(C)Cc3ccccc3)c2cc1Cl | -3.35% (inactive)
12 | CCN(CC)c1ccc(NC(=O)CN2CCN(c3ccccn3)CC2)cc1 | -1.84% (inactive)
13 | CC(CCc1ccc(O)cc1)NCc1ccc(Cl)cc1Cl (stereo not given) | 30.2% (active)
14 | C[C@@H]1CN([C@H](C)CO)C(=O)c2cc(Br)cnc2O[C@@H]1CN(C)Cc1cncnc1 | -11.6% (inactive)
15 | COC(=O)CCCC1=CC2=C(c3ccccc3)C(=O)C(C)(OC(=O)C3CCCC3)C(=O)C2=CN1c1ccc(OC)cc1 (stereo not given) | 4.39% (inactive)
16 | COC(=O)C1=C(C)N(C)C(=O)NC1c1ccc([N+](=O)[O-])o1 (stereo not given) | 0.09% (inactive)
17 | Cc1cccc(-c2nc3ccc(C(=O)NCCN4CCN(C)CC4)cc3nc2-c2cccc(C)c2)c1 | 46.9% (active)
18 | Cc1ccc(C(=O)NCC(=O)OCc2nnc(-c3ccccc3)o2)cc1 | -11.3% (inactive)
19 | COc1ccc(-c2nc3ccc(Br)cn3c2Cc2ccc(C)cc2)cc1OC | -18.2% (inactive)
20 | C#CC(CCN1CCCCC1)(OC)c1ccccc1 (stereo not given) | 93.9% (active)
21 | O=C(Cn1cc(C(F)(F)F)ccc1=O)Nc1ccc2c(c1)OCCO2 | -0.29% (inactive)
22 | CN1CCC(OC(=O)COc2ccc(Cl)cc2Cl)CC1 | 51.8% (active)

Row | Compound | inhibition
23 | COc1ccccc1C(CNC(=O)c1cccc(S(=O)(=O)Nc2ccc(F)cc2)c1)N(C)C (stereo not given) | 100% (active)
24 | CC1CCN(CCCn2c(SCC(=O)NC3CCCC3)nc3ccccc3c2=O)CC1 | 31.2% (active)
25 | COCCNc1nc(Nc2ccccc2Cl)c2sc(-c3ccccc3)cc2n1 | -5.82% (inactive)
26 | Cc1ccc(C)c(NC(=O)CN(C)C(=O)COc2ccc3ccccc3c2)c1 | -15% (inactive)
27 | Cn1nnnc1SCC(=O)N1CCN(C(c2ccccc2)c2ccccc2)CC1 | -2.38% (inactive)
28 | CC(C)(C)S(=O)N1Cc2cc(C(=O)NCCCN3CCOCC3)nc(-c3cccc(-c4cc5ccccc5o4)c3)c2[C@H]1CCO (stereo not given in full) | -16.2% (inactive)
29 | CCCC[C@@H]1CN=C(N)N1CCc1cc(C(F)(F)F)cc(C(F)(F)F)c1 | 51.9% (active)
30 | Cc1ccccc1C#CC1=CC(=O)CC(C)(C)C1 | -7.17% (inactive)
31 | Cc1ccnc(NC(=O)C(C)N2C(=O)c3ccccc3C2=O)c1 (stereo not given) | -0.26% (inactive)
32 | COc1ccc(-c2csc3ncnc(N4CCN(S(=O)(=O)c5ccccc5C#N)CC4)c23)cc1 | -2.61% (inactive)
33 | CCc1ccccc1OCC(=O)Nc1ccc(C)c(S(=O)(=O)N2CCCCCC2)c1 | 6.49% (inactive)
34 | O=c1c2c(ncn1Cc1ccccc1)nc1n2CCC1 | -9.57% (inactive)
35 | COc1ccc(C(C#N)=C2C=CC(=NO)c3ccccc32)cc1 | 22% (inactive)
36 | Cc1onc(C(=O)NN)c1C(=O)N1CCN(C(c2ccccc2)c2ccccc2)CC1 | 4.44% (inactive)
37 | CCCc1nnc(SCC(=O)Nc2ccc(C(=O)OCC)cc2)o1 | 9% (inactive)
38 | COc1ccccc1N1CCN(CC(=O)NCCc2ccc(S(N)(=O)=O)cc2)CC1 | 4.39% (inactive)
39 | CN(C(=O)CN1C(=O)NC(C)(CCc2ccccc2)C1=O)c1ccccc1 (stereo not given) | -11.9% (inactive)
40 | Nc1ncnc2c1ncn2[C@@H]1O[C@H](C(=O)NS(=O)(=O)c2c(Cl)nc3sccn23)[C@@H](O)[C@H]1O | -32.1% (inactive)
41 | Cc1ccc(N(Cc2cc(=O)[nH]c3ccccc23)C(=O)CCl)cc1 | 41.3% (active)
42 | CC(=O)N1CCN(Cc2cc(=O)oc3cc(C)ccc23)CC1 | -6.95% (inactive)
43 | COc1cc(NC(=O)c2cc(-c3ccc(F)cc3OC(C)C)n[nH]2)cc(OC)c1OC | 8.53% (inactive)
44 | Cc1ccc(CN2CCN(Cc3ccc4ncccc4c3)CC2CCO)cc1 (stereo not given) | 5.31% (inactive)

Row | Compound | inhibition
45 | CC(=O)Nc1cccc(Nc2ccc(C#N)cc2)c1 | -8.06% (inactive)
46 | COc1ccc(-c2cnc3c(c2)C(=O)N([C@H](C)CO)C[C@@H](C)[C@H](CN(C)Cc2ccccc2)O3)cc1 | 79.4% (active)
47 | Cc1cc(/C=C2/SC(=O)N(CC(=O)N3CCCC3)C2=O)ccc1N1CCOCC1 | -1.78% (inactive)
48 | Nc1ncnc2c1ncn2[C@@H]1O[C@H](C(=O)NCC(F)(F)F)[C@@H](O)[C@H]1O | -26.1% (inactive)
49 | CC(=O)C1=CCC(c2ccccc2)N(S(=O)(=O)c2ccc(C)cc2)C1 (stereo not given) | -10.8% (inactive)
50 | CCN(CC)S(=O)(=O)c1ccc(N2CCOCC2)c(NC(=O)C2CSC3(C)CCC(=O)N23)c1 (stereo not given) | -11.2% (inactive)
51 | O=C(NC(Cc1ccccc1)C(=O)N1CCCC1C(=O)O)c1ccccc1 (stereo not drawn) (Bz-Phe-Pro-OH; configuration not given here) | -9.18% (inactive)
52 | Cc1cc(C)cc(OCC(=O)Nc2ccc(N3CCOCC3)cc2N2CCOCC2)c1 | 0.26% (inactive)
53 | CC(=O)c1nn(-c2ccccc2)c(=Nc2ccccc2)cc1C | 2.25% (inactive)
54 | O=C(NCc1ccccc1Cl)C1CCN(S(=O)(=O)N2CCOCC2)CC1 | 0.29% (inactive)
55 | CCCCN1C(=O)/C(=C/C=C2/C=Cc3ccccc3N2CC)SC1=S | -7.59% (inactive)
56 | Cc1cc([N+](=O)[O-])nn1CC(=O)Nc1ccc(Cc2ccncc2)cc1 | 28.3% (active)
57 | CSCCC(c1nnnn1Cc1ccccc1)N1CCN(C/C=C/c2ccccc2)CC1 (stereo not given) | -4.53% (inactive)
58 | CC(OC(=O)c1ccc(NC(=O)CC#N)cc1)C(=O)Nc1ccc(S(=O)(=O)N2CCCC2)cc1 (stereo not given) | 32.6% (inactive)
59 | O=C(NC(Cc1ccc(O)cc1)C(=O)O)/C(=C/c1ccccc1)NC(=O)c1ccccc1 (stereo not given) | -14.6% (inactive)
60 | O=S1(=O)CC(N2CCN(c3ccccn3)CC2)CN1Cc1ccc(F)cc1 (stereo not given) | -1.35% (inactive)
61 | O=C(CSc1nnc(-c2ccco2)o1)NCC(=O)c1ccccc1 | -3.08% (inactive)
62 | Cc1ccc(-c2ccc(=O)n(Cc3ccc(F)cc3Cl)n2)cc1 | -14.4% (inactive)
63 | Cc1cccc2c1-c1sc(C(=O)NCCCN3CCc4ccccc4C3)cc1CO2 | 58.2% (active)
64 | Cc1ccc(S(=O)(=O)NCC(=O)N(CC(=O)NCC2CCCO2)c2cccc(F)c2)cc1 (stereo not given) | -7.09% (inactive)
65 | CC(C)(C)OC(=O)N1CCN(C(=O)c2[nH]c(C(F)(F)F)nc2-c2ccccc2)CC1 | -33.3% (inactive)
66 | CCSc1nc2sc3c(c2c(=O)[nH]1)CC(C)(C)OC3 | -5.74% (inactive)

Row | Compound | inhibition
67 | COc1cccc(NC(=O)Nc2nnc(N3CCCCC3C)s2)c1 (stereo not given) | -9.08% (inactive)
68 | CN(Cc1ccccc1)C(=O)CSc1nc2ccccc2[nH]1 | -5.93% (inactive)
69 | O=C(Nc1ccc(S(=O)(=O)N2CCCCC2)cc1)C1CC(=O)N(c2ccc(F)cc2)C1 (stereo not given) | -6.03% (inactive)
70 | CCOc1ccc(NC(=O)CN(C)C(=O)c2cccc(S(=O)(=O)N3CCCC3)c2)cc1OCC | 7.19% (inactive)
71 | COc1ccc(CC(=O)Nc2nc(-c3ccc(F)c(F)c3)cs2)cc1OC | 37.2% (active)
72 | COc1ccc(-c2cc(C(=O)N(C)CC(=O)Nc3ccccc3Cl)c3ccccc3n2)cc1OC | 21% (active)
73 | Cc1cc(OCCCN2CCN(Cc3ccccc3)CC2)ccc1[N+](=O)[O-] | 54.7% (active)
74 | CN(C)Cc1c(C(=O)N/N=C/c2ccccc2OCc2ccc(F)cc2)nnn1-c1nonc1N | -17.7% (inactive)
75 | COc1ccc(NC(C(=O)Nc2cccc(C(C)=O)c2)c2ccccc2)cc1 (stereo not given) | -3.24% (inactive)
76 | CCCCNc1c(-c2cccc(Sc3ccc(OC)cc3)c2)nc2ccccn12 | 36.9% (active)
77 | CCOC(=O)N1CCN(Cc2nnc(-c3ccccc3Cl)o2)CC1 | -15.1% (inactive)
78 | CCOC(=O)C1(CCOC)CCN(Cc2ccc(C(=O)OC)cc2)CC1 | -9.07% (inactive)
79 | COc1ccccc1CN1CCN(C(c2ccccc2)c2ccccc2)CC1 | 63.6% (active)
80 | Cc1c(CN2CCC(C)CC2)c(=O)n(-c2ccccc2)n1C | 8.27% (inactive)
81 | CN(CCOc1ccccc1)Cc1nc2cc(Cl)ccc2c(=O)[nH]1 | -3.58% (inactive)
82 | CCCNC(=O)C1(C)CCN(Cc2csc(-c3ccc(Cl)cc3)n2)C1 (stereo not given) | 15.8% (inactive)
83 | O=C(Nc1cc(Br)ccc1F)c1nc[nH]c1C(=O)NCc1ccccc1 | -2.93% (inactive)
84 | O=C(NCC(=O)N(Cc1cccs1)C(C(=O)NC1CCCCC1)c1ccco1)c1cccs1 (stereo not given) | 35.6% (active)
85 | Cc1nc2cc(NC(=O)Nc3cccc(F)c3)ccc2n1C | -17.2% (inactive)
